STK33 kin inh: human STK33 kinase inhibition | Q9BYT3 | ADP-Glo luminescence, MBP substrate | inhibition, % at 12.5 µM | actives 0.44% (n = 27,000) | AID 2322; in the data active = inhibition above about 20%
ID4 SMM: binders of human ID4 protein. AID 624137. calls only. P47928. small molecule microarray, Flag-ID4 binding, fluorescence F/B. actives 1.2% (n = 31,000); call rule not given here;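 note: a binder raises fluorescence above local background on the spot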
Target sequence (P47928 whole entry, looked up): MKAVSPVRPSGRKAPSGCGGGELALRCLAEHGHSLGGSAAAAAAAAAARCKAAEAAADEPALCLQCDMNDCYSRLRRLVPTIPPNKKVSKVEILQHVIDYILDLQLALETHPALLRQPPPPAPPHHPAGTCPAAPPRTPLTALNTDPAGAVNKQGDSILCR
* marks the source's active call; other numbers are inactive results; i = inactive; x = no result shown; + = active, no number. The full list was thinned out, with hits kept by preference.

SMILES	STK33 kin inh	ID4 SMM
C[C@@H]1CN([C@H](C)CO)C(=O)c2cc(-c3cccc(F)c3)cnc2O[C@@H]1CN(C)C(=O)Nc1cc(F)ccc1F	x	i
COc1cc(S(=O)(=O)NCCc2ccccc2)c(OC)cc1Br	-2	i
COc1ccccc1NC(=O)CSc1nc(C)cc(C(F)(F)F)n1	0	i
C[C@@H]1CN([C@@H](C)CO)C(=O)c2cc(NC(=O)CCCN(C)C)ccc2O[C@@H]1CN(C)S(=O)(=O)c1cccs1	0	x
COc1cccc(C(=O)COc2ccc(NC(=O)c3ccccc3Cl)cc2)c1	0	i
O=C(O)CCCC(=O)Nc1cccc(Cl)c1	-3	i
CN(C)c1ccc2c(c1)[C@@H]1C[C@@H](CC(=O)NCc3ccc(-c4ccccc4)cc3)O[C@H](CO)[C@@H]1O2	x	i
Cc1ccc(N(C(C)C(N)=O)S(C)(=O)=O)cc1C (configuration not stated)	4	i
Cc1c(C(=O)C2C(=O)C(=O)N(Cc3cccnc3)C2c2cccs2)cnn1-c1ccccc1 (configuration not stated)	2	i
C[C@H](CO)N1C[C@H](C)[C@@H](CN(C)Cc2ccc(Oc3ccccc3)cc2)OCc2cnnn2CCCC1=O	0	i
COc1ccc(N2C(=O)CC(SCC(=O)Nc3c(C)cccc3C)C2=O)cc1 (configuration not stated)	-2	+
CCN(CC)CCCC(C)Nc1c2ccc(Cl)cc2nc2ccc(OC)cc12 (configuration not stated)	33*	x
C[C@H]1CN([C@@H](C)CO)C(=O)c2cc(-c3cccc(F)c3)cnc2O[C@H]1CN(C)C(=O)Nc1cc(F)ccc1F	x	+
O=c1[nH]c(=S)c2c(n1N1CCOCC1)CCC2	x	+
CCCC[C@H]1OB(O)C[C@H]2C1=C(COc1ccccc1)Cn1c(=O)n(-c3ccccc3)c(=O)n12	x	+
CNC[C@@H]1Oc2ccc(NS(=O)(=O)c3ccccc3)cc2CC(=O)N([C@@H](C)CO)C[C@@H]1C	-1	i
C[C@@H]1CN([C@@H](C)CO)C(=O)c2cc(N(C)C)ccc2O[C@H]1CN(C)C(=O)NC1CCCCC1	x	i
C[C@@H]1CN([C@@H](C)CO)C(=O)CCCn2nncc2CO[C@H]1CN(C)C(=O)Nc1ccccc1F	4	+
NC(=O)NCC#Cc1ccc2c(c1)[C@]1(C(=O)N2)[C@H](c2ccc(OCCO)cc2)N2[C@H](c3ccccc3)[C@H](c3ccccc3)OC(=O)[C@H]2[C@@H]1C(=O)N1CCCCCCC1	17	i
COc1ccccc1NC(=O)N(C)C[C@@H]1OCc2cnnn2CCCC(=O)N([C@@H](C)CO)C[C@H]1C	1	+
O=C(NCc1ccc(F)cc1)[C@H]1C[C@H]2C(=O)N[C@@H](Cc3ccccc3)C(=O)N2[C@H]1c1ccc(O)cc1	-1	x
C[C@@H]1CN([C@@H](C)CO)C(=O)c2cc(NC(=O)CCC(F)(F)F)ccc2O[C@H]1CN(C)CC1CC1	x	i
C[C@@H]1CN([C@@H](C)CO)C(=O)Cc2cc(NC(=O)CCCN(C)C)ccc2O[C@@H]1CN(C)C	x	i
c1ccc(CC(Cc2nc3ccccc3[nH]2)c2nc3ccccc3[nH]2)cc1 (configuration not stated)	-1	i
CCCc1c(C(=O)O)c(O)cc2c1C(=O)c1c(O)cccc1C2=O	-2	i
SMILES	STK33 kin inh	ID4 SMM
O=C(O)CCc1nn2c3ccccc3n(CCN3CCCCC3)c2nc1=O	-1	+
CNC[C@H]1Oc2ccc(NC(=O)c3ccncc3)cc2C(=O)N([C@@H](C)CO)C[C@@H]1C	0	x
O=C(O)c1cc(O)c2c(c1)C(=O)c1cc(O)cc(O)c1C2=O	4	x
O=[N+]([O-])c1ccccc1S(=O)(=O)N1CCN(Cc2cccc(OCCO)c2)CC1	-1	i
NC(=O)C1CCCN(/[N+]([O-])=N/OCCBr)C1 (configuration not stated)	x	+
C[C@@H]1CCCCO[C@H](CN(C)C)[C@H](C)CN([C@@H](C)CO)C(=O)c2cc(NC(=O)C3CCCCC3)ccc2O1	x	i
COCC1CC(c2ccccc2)OC(c2ccc(NC(=O)CCCCCCC(=O)O)cc2)O1 (configuration not stated)	x	+
COc1ccccc1NC(=O)N(C)C[C@H]1OCc2cnnn2CCCC(=O)N([C@@H](C)CO)C[C@H]1C	0	i
CS(=O)(=O)N(CC(=O)Nc1cccc([N+](=O)[O-])c1)Cc1ccc(Cl)cc1	0	i
CCn1nccc1C(=O)Nc1nc2ccccc2n1CCN1CCCCC1	6	i
COC(=O)CCCCCCC(=O)Nc1ccc(C2OC(CN(C)Cc3ccccc3)CC(c3ccccc3)O2)cc1 (configuration not stated)	x	i
C[C@@H]1CN([C@@H](C)CO)C(=O)c2cc(NC(=O)Cc3cn(C)c4ccccc34)ccc2O[C@@H]1CN(C)S(=O)(=O)c1cccs1	3	x
CCCn1cc(NC(=O)C2CC(c3ccccc3O)=NO2)cn1 (configuration not stated)	-1	i
